p53 mut binder: binders of human mutant p53; small molecule microarray binding, anti-GST fluorescence; calls only; 17,000 tested, 0.4% active; AID 624136;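 active means compounds whose four printed spots each glow above background more than chance allows, each with a p-value under 7%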
c-Myc SMM: c-Myc (human) binding; AID 624141; calls only; 17,000 tested, 1.5% active; small molecule microarray, His-c-Myc binding, anti-His fluorescence; P01106;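 active means spot fluorescence over background with P-value below 7% in all four replicate spots, showing protein binding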;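 further: score is binary with 100 for all four spots passing and 0 otherwise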
STAT3 SMM: binds human STAT3 on microarray; P40763; Small molecule microarray, His-STAT3 binding, anti-His fluorescence; calls only; 17,000 tested, 0.2% active;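 active means compounds whose four printed spots each show fluorescence over background unusually high for their array block, chance value under 7%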
NFkB SMM: binds human NF-kappa-B p105 on microarray; AID 624139; calls only; 17,000 tested, 1.3% active; Small molecule microarray, anti-His fluorescence binding;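 active means spot fluorescence over background significantly raised, with a chance value under 7% in all four replicate spots of the compound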;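 further: probe protein is his-tagged human p50 processed subunit at 1 µg/ml; raw spot fluorescence signals with no normalization applied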
Target sequence (P19838 1-433 limits assumed): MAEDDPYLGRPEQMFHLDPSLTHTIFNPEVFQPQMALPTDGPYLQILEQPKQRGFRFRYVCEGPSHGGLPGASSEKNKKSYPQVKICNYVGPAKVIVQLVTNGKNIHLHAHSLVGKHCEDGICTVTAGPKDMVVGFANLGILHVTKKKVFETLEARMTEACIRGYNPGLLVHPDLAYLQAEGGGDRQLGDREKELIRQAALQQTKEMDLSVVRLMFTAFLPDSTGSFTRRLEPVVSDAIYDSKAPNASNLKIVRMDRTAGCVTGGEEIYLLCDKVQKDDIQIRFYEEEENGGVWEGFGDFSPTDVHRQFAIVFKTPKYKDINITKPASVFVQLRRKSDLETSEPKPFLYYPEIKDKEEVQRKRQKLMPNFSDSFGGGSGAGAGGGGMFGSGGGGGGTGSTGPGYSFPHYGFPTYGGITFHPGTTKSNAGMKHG
* hit, by the source's call. Most compounds without a hit are left out; they make up all but 2.5% or so of the library.

How did C/C=C(/C)C(=O)OC(COc1c2ccoc2c(OC)c2oc(=O)ccc12)C(C)(C)O (stereo unspecified) do in these assays?
p53 mut binder: inactive; c-Myc SMM: inactive; STAT3 SMM: inactive; NFkB SMM: inactive

Results for C/C=C(\C)C(=O)O[C@H]1[C@H](OC(C)=O)[C@@]2(CO)C(CC1(C)C)C1=CCC3[C@@]4(C)CC[C@H](O[C@@H]5O[C@H](C(=O)O)[C@@H](O)[C@H](O[C@@H]6O[C@H](CO)[C@H](O)[C@H](O)[C@H]6O[C@@H]6O[C@@H](C)[C@H](O)[C@@H](O)[C@H]6O)[C@H]5O[C@@H]5O[C@H](CO)[C@@H](O)[C@H](O)[C@H]5O)C(C)(C)C4CC[C@@]3(C)[C@]1(C)C[C@H]2O (stereo partly specified) ?
p53 mut binder: inactive; c-Myc SMM: inactive; STAT3 SMM: inactive; NFkB SMM: active

How did O=C(O)C1=C[C@H](c2ccc(C(F)(F)F)cc2)C[C@H](OCCCCO)O1 do in these assays?
p53 mut binder: inactive; c-Myc SMM: inactive; STAT3 SMM: active; NFkB SMM: inactive

How did O=C(CS(=O)(=O)c1ccc2ccccc2c1)c1cc2ccccc2oc1=O do in these assays?
p53 mut binder: inactive; c-Myc SMM: active; STAT3 SMM: inactive; NFkB SMM: inactive

What do the screens show for `C[C@@H]1CCCCO[C@@H](CN(C)CC2CCCCC2)[C@H](C)CN([C@H](C)CO)C(=O)c2cc(NS(C)(=O)=O)ccc2O1`?
p53 mut binder: inactive; c-Myc SMM: inactive; STAT3 SMM: inactive; NFkB SMM: active

What do the screens show for `O=C1c2ccc(O)cc2C(=O)c2ccc(O)cc21`?
p53 mut binder: inactive; c-Myc SMM: inactive; STAT3 SMM: inactive; NFkB SMM: inactive

How did C[C@H](CO)N1C[C@H](C)[C@@H](CN(C)C(=O)Nc2ccc(C(F)(F)F)cc2)Oc2c(NC(=O)NC3CCCCC3)cccc2C1=O do in these assays?
p53 mut binder: inactive; c-Myc SMM: active; STAT3 SMM: inactive; NFkB SMM: active

What do the screens show for `C[C@@H]1CN([C@@H](C)CO)C(=O)c2cccc(NC(=O)NC3CCCCC3)c2O[C@@H]1CN(C)C(=O)Nc1ccc(C(F)(F)F)cc1`?
p53 mut binder: inactive; c-Myc SMM: active; STAT3 SMM: inactive; NFkB SMM: active

Results for Cc1noc(C)c1S(=O)(=O)Nc1ccc2c(c1)CC(=O)N([C@@H](C)CO)C[C@H](C)[C@H](CN(C)Cc1ccc(-c3ccccc3)cc1)O2 ?
p53 mut binder: inactive; c-Myc SMM: inactive; STAT3 SMM: inactive; NFkB SMM: inactive

What do the screens show for `CC(C)=CCN(C(=O)C#Cc1ccccc1)[C@H](CO)c1ccccc1`?
p53 mut binder: inactive; c-Myc SMM: inactive; STAT3 SMM: inactive; NFkB SMM: active

How did CCCNc1ncnc2ccccc12 do in these assays?
p53 mut binder: inactive; c-Myc SMM: inactive; STAT3 SMM: inactive; NFkB SMM: inactive

How did COc1ccc(CN(C)C[C@H]2OCCCC[C@@H](C)Oc3ccc(NC(=O)Nc4c(C)noc4C)cc3C(=O)N([C@@H](C)CO)C[C@@H]2C)cc1 do in these assays?
p53 mut binder: inactive; c-Myc SMM: inactive; STAT3 SMM: inactive; NFkB SMM: inactive

What do the screens show for `O=C(O)Cn1nnnc1-c1ccc(F)cc1`?
p53 mut binder: inactive; c-Myc SMM: active; STAT3 SMM: inactive; NFkB SMM: active

Results for Cc1ccc(S(=O)(=O)N(C)C[C@H]2OCCCC[C@H](C)Oc3ccc(NC(=O)NC4CCCCC4)cc3C(=O)N([C@H](C)CO)C[C@H]2C)cc1 ?
p53 mut binder: active; c-Myc SMM: active; STAT3 SMM: inactive; NFkB SMM: inactive

Results for COc1ccccc1C1C(C(=O)c2ccco2)C(=O)C(=O)N1c1cc(C)on1 (stereo unspecified) ?
p53 mut binder: inactive; c-Myc SMM: inactive; STAT3 SMM: inactive; NFkB SMM: inactive

What do the screens show for `CC(=O)OC[C@@]12C(=O)C[C@@H](C)[C@]3(C[C@@H](c4ccoc4)OC3=O)[C@H]1CC[C@H](O)[C@]21CO1`?
p53 mut binder: inactive; c-Myc SMM: inactive; STAT3 SMM: inactive; NFkB SMM: inactive

Results for COC(=O)C(NC(=O)c1ccc([N+](=O)[O-])o1)C(C)C (stereo unspecified) ?
p53 mut binder: inactive; c-Myc SMM: inactive; STAT3 SMM: inactive; NFkB SMM: inactive

What do the screens show for `O=S(=O)(Nc1ncccn1)c1ccc(NC(=S)Nc2ccc(F)c(Cl)c2)cc1`?
p53 mut binder: inactive; c-Myc SMM: inactive; STAT3 SMM: inactive; NFkB SMM: inactive

How did CCOC(=O)c1cnc2c(C)c(C)ccc2c1NCCN(C)C do in these assays?
p53 mut binder: active; c-Myc SMM: inactive; STAT3 SMM: inactive; NFkB SMM: inactive

What do the screens show for `Cc1ccc2cc(S(=O)(=O)NCCC(=O)O)ccc2c1`?
p53 mut binder: inactive; c-Myc SMM: active; STAT3 SMM: inactive; NFkB SMM: inactive

Results for CC1OC(OC2C(CO)OC(OC(=O)[C@]34CCC(C)(C)CC3C3=CCC5[C@@]6(C)CC[C@H](OC7OC(C)C(OC8OCC(O)(COC9OCC(O)C(OC%10OCC(OC%11OCC(O)(CO)C%11O)C(O)C%10O)C9O)C8O)C(O)C7O)C(C)(C)C6CC[C@@]5(C)[C@]3(C)CC4)C(O)C2O)C(O)C(O)C1O (stereo partly specified) ?
p53 mut binder: inactive; c-Myc SMM: active; STAT3 SMM: inactive; NFkB SMM: active

How did Cc1cc(Cl)ccc1OC(C)C(=O)Nc1ccc(C(=O)Nc2ccccc2C(=O)O)cc1 (stereo unspecified) do in these assays?
p53 mut binder: inactive; c-Myc SMM: active; STAT3 SMM: inactive; NFkB SMM: inactive

Results for C[C@@H]1CCCCO[C@H](CN(C)CC2CC2)[C@@H](C)CN([C@H](C)CO)C(=O)c2cc(NC(=O)Nc3cccc4ccccc34)ccc2O1 ?
p53 mut binder: inactive; c-Myc SMM: inactive; STAT3 SMM: inactive; NFkB SMM: inactive

How did C[C@@H]1CCCCO[C@H](CN(C)Cc2ccccc2)[C@H](C)CN([C@@H](C)CO)C(=O)c2cc(N(C)C)ccc2O1 do in these assays?
p53 mut binder: inactive; c-Myc SMM: inactive; STAT3 SMM: inactive; NFkB SMM: inactive

What do the screens show for `COC(=O)c1ccc(CSc2nnc(CN3CCOCC3)n2C)cc1`?
p53 mut binder: inactive; c-Myc SMM: inactive; STAT3 SMM: inactive; NFkB SMM: inactive

How did C[C@H](CO)N1C[C@H](C)[C@@H](CN(C)CC2CC2)OCCCC[C@H](C)Oc2ccc(NC(=O)Nc3cccc4ccccc34)cc2C1=O do in these assays?
p53 mut binder: inactive; c-Myc SMM: inactive; STAT3 SMM: inactive; NFkB SMM: active

What do the screens show for `COc1ccc(OC)c(NC(=O)C2=C(C)NC(=O)NC2c2ccc(OC)cc2OC)c1` (stereo unspecified)?
p53 mut binder: inactive; c-Myc SMM: inactive; STAT3 SMM: inactive; NFkB SMM: inactive

Results for COc1cccc2cc(C(=O)C3C(=O)C(=O)N(c4nc(C)c(C)s4)C3c3ccco3)oc12 (stereo unspecified) ?
p53 mut binder: inactive; c-Myc SMM: active; STAT3 SMM: inactive; NFkB SMM: inactive

What do the screens show for `COC(=O)C(CC#Cc1ccc2c(c1)[C@]1(C(=O)N2)[C@H](C(N)=O)[C@H]2C(=O)O[C@H](c3ccccc3)[C@H](c3ccccc3)N2[C@@H]1c1ccc(OCCO)cc1)C(=O)OC`?
p53 mut binder: inactive; c-Myc SMM: inactive; STAT3 SMM: inactive; NFkB SMM: inactive

How did Cc1noc(C)c1NC(=O)Nc1ccc2c(c1)C(=O)N([C@@H](C)CO)C[C@H](C)[C@H](CN(C)C(=O)C1CCCCC1)OCCCC[C@H](C)O2 do in these assays?
p53 mut binder: inactive; c-Myc SMM: inactive; STAT3 SMM: inactive; NFkB SMM: inactive

How did Cc1ccc(S(=O)(=O)Nc2ccc3c(c2)C(=O)N([C@@H](C)CO)C[C@H](C)[C@@H](CN(C)C(=O)CCC(F)(F)F)OCCCC[C@H](C)O3)cc1 do in these assays?
p53 mut binder: inactive; c-Myc SMM: inactive; STAT3 SMM: inactive; NFkB SMM: active
